Assay results: PubChem BioAssay (Tox21)
Results filed as inconclusive are left out. A call without a number means that no potency is given here. Calls of active or inactive are those of the source. The call rests on the fitted dose curve; in most records, active means well fitted inhibition curve with a large enough effect in the repeat runs; inconclusive means weak or mixed curves; inactive means no such curve, though single readings can be large or run the other way.

target: Estrogen receptor (Homo sapiens) (UniProt P03372); assay: qHTS assay to identify small molecule antagonists of the estrogen receptor alpha (ER-alpha) signaling pathway using the BG1 cell line in the presence of 0.1 nM 17-beta-estradiol (AID 1259244); conditions: VM7Luc4E2 (BG1) ERE-luciferase, antagonist mode, 0.1 nM E2, 22 h; series mostly up to 92.4 µM; further: nearly all actives have a fitted effect of over 50% in size
Sequence (P03372 whole entry, looked up): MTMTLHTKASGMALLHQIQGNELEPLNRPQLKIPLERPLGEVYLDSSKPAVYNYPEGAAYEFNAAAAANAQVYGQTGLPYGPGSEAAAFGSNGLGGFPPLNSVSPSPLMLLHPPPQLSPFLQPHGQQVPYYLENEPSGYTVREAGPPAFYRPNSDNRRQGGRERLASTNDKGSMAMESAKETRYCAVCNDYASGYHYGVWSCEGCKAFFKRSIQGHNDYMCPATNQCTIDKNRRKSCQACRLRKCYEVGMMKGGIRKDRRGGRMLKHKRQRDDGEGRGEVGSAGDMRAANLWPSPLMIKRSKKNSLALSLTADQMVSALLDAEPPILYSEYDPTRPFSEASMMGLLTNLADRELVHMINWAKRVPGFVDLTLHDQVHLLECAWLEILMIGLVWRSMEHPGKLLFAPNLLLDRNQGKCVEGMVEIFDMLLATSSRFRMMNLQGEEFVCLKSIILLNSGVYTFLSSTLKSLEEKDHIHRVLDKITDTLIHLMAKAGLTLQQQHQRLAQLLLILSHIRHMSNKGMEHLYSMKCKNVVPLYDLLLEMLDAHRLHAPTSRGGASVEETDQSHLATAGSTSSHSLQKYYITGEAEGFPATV
From the text: National Center for Advancing Translational Sciences [NCATS]
NIH Chemical Genomics Center [NCGC]
U.S. Environmental Protection Agency [EPA]
National Institutes of Environmental Health Sciences [NIEHS]
National Toxicology Program [NTP]
U.S. Food and Drug Administration [FDA]
Estrogen receptor (ER), a member of the nuclear hormone receptor plays an important role in development, metabolic homeostasis and reproduction. Two subtypes of ER, ER-alpha and ER-beta, have similar expression patterns with some uniqueness in both types. Endocrine disrupting chemicals (EDCs) and their interactions with steroid hormone receptors like ER causes disruption of normal endocrine function. Therefore, it is important to understand the effect of environmental chemicals in ER signaling pathway. For identifying ER antagonists, VM7Luc4E2 cell line was used to screen against Tox21 compound libraries.
VM7Luc4E2 cell line (provided by Denison MS, University of California) endogenously express full-length ER-alpha and is stably transfected with a plasmid containing four estrogen responsive elements (ERE) upstream of a luciferase reporter gene. The current screening for identification of ER-alpha inhibitors against Tox21 compound libraries used lower concentration (0.1 nM) of 17beta-Estradiol as a stimulator.
Tox21 Assay Protocol Summary:
VM7Luc4E2 cells were cultured in phenol red free assay medium containing 10% charcoal stripped FBS for 5 days prior to the assay. The cells were dispensed at 4,000 cells/well in 4 uL of assay medium into white wall/solid-bottom 1536-well plates (Corning Life Sciences, Corning, NY) using a Multidrop Combi (ThermoFisher Scientific, Waltham, MA) dispenser. After the assay plates were incubated at 37C and 5% CO2 for 24 hr, 23 nL of compounds dissolved in DMSO, positive controls or DMSO only was transferred to the assay plates by a Pintool station (Kalypsys, San Diego, CA). The transfer of compounds was followed by the addition of 1 uL of 0.1 nM (final concentration) agonist (17beta-Estradiol)/assay medium using a Flying Reagent Dispenser (FRD, Aurora Discovery, San Diego, CA). The plates were incubated at 37C and 5% CO2 for 22 hr. For luciferase reporter gene assay, 4 uL of ONE-Glo reagent (Promega Corporation, Madison, WI) was added to each well using the FRD and after 30 min incubation at room temperature luminescence intensity was measured using ViewLux plate reader (PerkinElmer, Shelton, CT).
Potency means the concentration at half of the fitted maximal effect.

SMILES	Potency
O=C(CCl)c1ccc(Cl)cc1Cl	inactive
ClC=C(Cl)Cl	inactive
C=CC(C)=O	inactive
Sc1ccccc1Cl	inactive
N#Cc1ccc(Cl)cc1	inactive
O=C(C(Cl)(Cl)Cl)C(Cl)(Cl)Cl	inactive
ClCc1ccccc1	inactive
NS(=O)(=O)C(F)(F)C(F)(F)C(F)(F)C(F)(F)C(F)(F)C(F)(F)C(F)(F)C(F)(F)F	inactive
CCCCCCC#N	inactive
COCC(C)N(C(=O)CCl)c1c(C)csc1C (stereo not given)	inactive
CS/C(C)=N/OC(=O)N(C)SN(C)C(=O)O/N=C(\C)SC	inactive
O=C(CBr)OCc1ccccc1	inactive
C=CCCl	inactive
CC1(C)[C@H](C=C(Cl)Cl)[C@@H]1C(=O)O[C@@H](C#N)c1cccc(Oc2ccccc2)c1	inactive
CCO[C@H]1O[C@@H]2OC3(C)CC[C@H]4[C@H](C)CC[C@@H]([C@H]1C)[C@@]24OO3	inactive
CCOP(=O)(OCC)SCCSCC	inactive
NNC(=O)c1cccnc1	inactive
CN(N=O)c1ccc([N+](=O)[O-])cc1	inactive
Clc1cccc(SC2CCNCC2)n1	inactive
Cc1c(F)c(F)c(COC(=O)C2C(/C=C(\Cl)C(F)(F)F)C2(C)C)c(F)c1F (stereo not given)	inactive

SMILES	Potency
O=C(CBr)Nc1ccc(Cl)cc1C(=O)c1ccccc1F	inactive
C=CCOC(C)=O	inactive
C=CC[C@]1(O)CC[C@H]2[C@@H]3CCC4=CC(=O)CCC4=C3C=C[C@@]21C	13.3 µM (active)
C(=NC1CCCCC1)=NC1CCCCC1	43.3 µM (active)
O=NN1CCCCCC1	inactive
O=[N+]([O-])c1cc(C(F)(F)F)cc([N+](=O)[O-])c1Cl	inactive
CCOP(=O)(OCC)O/C(=C/Cl)c1ccc(Cl)cc1Cl	54.5 µM (active)
COC(=O)C(Br)CBr (stereo not given)	inactive
O=S1(=O)OC(c2cc(Br)c(O)c(Br)c2)(c2cc(Br)c(O)c(Br)c2)c2ccccc21	17.7 µM (active)
C[C@]12CC[C@H]3[C@@H](CCC4=CC(=O)CC[C@@H]43)[C@@H]1CC[C@@H]2OC(=O)CCC1CCCCC1	inactive
Brc1ccccc1	inactive
CCCN(CCC)c1c([N+](=O)[O-])cc(S(C)(=O)=O)cc1[N+](=O)[O-]	inactive
CNP(=O)(OC)Oc1ccc(C(C)(C)C)cc1Cl (stereo not given)	inactive
CC(=O)[C@H]1CC[C@H]2[C@@H]3CC[C@H]4C[C@](C)(O)CC[C@]4(C)[C@H]3CC[C@]12C	inactive
CO/C=C(/C(=O)OC)c1ccccc1COc1cccc(C(F)(F)F)n1	2.17 µM (active)
OCCCBr	inactive
COc1c(C(C)(C)C)cc([N+](=O)[O-])c(C)c1[N+](=O)[O-]	inactive
COC(=O)C(C)N(C(=O)Cc1ccccc1)c1c(C)cccc1C (stereo not given)	inactive
O=NN1CCNCC1	inactive
O=C=Nc1ccc(Cl)cc1	inactive
